Assay outcomes: PubChem, National Center for Advancing Translational Sciences (NCATS)
The sample as a whole holds a higher share of hits than the screen did.
LMNA splice mod: qHTS Assay for Modulators of Lamin A Splicing; Potency, µM (doses to about 46.1 µM), for inactives: at the top dose ratio change, negative = inhibition, usual class: inhibitors; AID 1487, 2009; actives 0.01% (n = 200,000); HeLa LMNA splicing GFP/RFP minigene ratio, 48 h; active means well fitted inhibition curve with a large enough effect in the signal ratio, with a control signal flat, not every such curve was filed as active; inconclusive means small, poorly fitted or top-dose-only effect, or effect the other way, or a change in a side signal; the % refers to the signal ratio; further: potency means the concentration at half of the fitted maximal effect
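S3 HeLa stable clones carrying a lamin A-EGFP splicing minigene plus DsRed2 were seeded at 600 cells/well in Opti-MEM with 2% FBS, pin-dosed and incubated 48 h at 37°C. Acumen cytometry (488 nm) gave the GFP/RFP total-intensity ratio.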
PNC inhibitor: High Content Assay for Compounds that inhibit the Assembly of the Perinucleolar Compartment; actives 3.1% (n = 140,000); PC3M PTB-GFP, PNC prevalence imaging, 16 h; stronger effect = lower value; activity change (PNC), negative = inhibition, % at 10 µM;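 active means readout at or below -70, meaning at least 70% loss of cells showing the perinucleolar compartment, a nuclear body marking cancer cells; inconclusive means readout between -30 and a set limit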;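 further: plate controls were DMSO wells for no effect and camptothecin positive control wells for full effect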
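Read-out is percentage of cells bearing a perinucleolar compartment, from automated 20x imaging of fixed, Hoechst-stained PC3M PTB-GFP cells. Cells were seeded 4 h, then exposed 16 h to compound (23 nl of library stock) in duplicate plates.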
IMPase cell inh: qHTS Assay for Identifying the Cell-Membrane Permeable IMPase Inhibitors | 120,000 tested, under 10 active | inhibition (IP1 accumulation), % at 46.1 µM | Inositol monophosphatase 1 (Rattus norvegicus), P97697 | CHO-M1 cells, IP1 accumulation, HTRF TR-FRET ratio; active means well fitted curve in the direction sought with a large enough effect in the signal ratio, not every such curve was filed as active; inconclusive means small, poorly fitted or top-dose-only effect, or a change in a side signal; inactive means no such curve, though single readings can be large or run the other way; the % refers to the signal ratio;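 further: cells stimulated with carbachol in lithium chloride buffer; plate controls were DMSO basal wells for no effect and reference inhibitor wells for full effect; higher means more IMPase inhibition seen as more IP1 and lower FRET ratio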
Target sequence (P97697 whole entry, looked up): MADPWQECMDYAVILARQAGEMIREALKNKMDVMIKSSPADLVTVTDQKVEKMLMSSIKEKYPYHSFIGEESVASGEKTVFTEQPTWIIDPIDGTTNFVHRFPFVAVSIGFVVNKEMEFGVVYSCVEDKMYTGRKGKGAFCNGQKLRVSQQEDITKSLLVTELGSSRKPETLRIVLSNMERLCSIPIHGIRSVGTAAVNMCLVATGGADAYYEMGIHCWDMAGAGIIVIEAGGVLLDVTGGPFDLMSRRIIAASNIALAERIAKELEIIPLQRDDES
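Elevated IP1 in lysates lowers TR-FRET signal (665/620 ratio and 620 channel reported). Cells were CHO-M1, given carbachol (50 uM as added) plus 50mM LiCl, pH 7.4, 30 min, 37C; compounds titrated up to 46 uM; AC50 by Hill equation.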
* hit, by the source's call; ? = inconclusive; nt = not tested or not shown; [ ] = dose if it differs, or a comment. Unless noted, on the % scale 0 is the no-effect control and ±100 the full control effect.

SMILES | LMNA splice mod | PNC inhibitor | IMPase cell inh
CCN(CC)c1ccc(/C=C(/C#N)C(=O)NC(C)C)o1 | 10.5%[46 µM] | nt | nt
Cc1cc(C)cc(NC(=O)Cc2c(C(=O)O)c(C)cn2C)c1 | -10.6%[46 µM] | nt | nt
Cc1ccc(S(=O)(=O)N/N=C/c2cccc(OC3CSC3)c2)cc1 | -13.1% | -9.2 | nt
O=C(/C=C/c1ccc(Br)o1)Nc1nccs1 | 4.2%[46 µM] | nt | nt
CCN(CC)c1nc(-c2ccc(C(C)(C)C)cc2)nc2ccccc12 | nt | nt | -7.4
CC(OC(=O)c1cc2sccc2n1C)C(=O)NCc1cccs1 (stereo not given) | ? | -80.6* | 3.1
Cc1cc(C(F)(F)F)nn1Cc1n[nH]c(=S)n1-c1ccc(Cl)cc1 | 15.4% | 6.3 | 0.2
O=C1NC(NS(=O)(=O)c2ccccc2)(C(F)(F)F)C(=O)N1c1ccc(F)cc1 (stereo not given) | -5.4% | ? | -0.9
CCOc1ccccc1C1CC(c2ccc(Br)cc2)Nc2nc(N)nn21 (stereo not given) | ? | -114.1* | 5.2
CCOc1nc(NCCC2=CCCCC2)nc(N2CCOCC2)n1 | -10.9% | -23.5 | -7.2
O=C(CSc1nc2c(sc3ccccc32)c(=O)n1Cc1ccco1)NCC1CCCO1 (stereo not given) | 3.2% | -89.1* | -5.0
O=C(COc1ccccc1Cl)Nc1ccc2c(c1)OCCO2 | -12.4% | 13.8 | 4.6
CCOC(=O)/C(=C\c1ccccc1)C(=O)c1cc(C(C)=O)c(Nc2ccccc2)s1 | ? | 6.8 | 10.8
Cc1ccc(N2CC(NC(=O)c3ccco3)CC2=O)cc1C (stereo not given) | 8.0%[46 µM] | nt | nt
Cc1ccc(S(=O)(=O)NC(CC(=O)N2CCc3ccccc32)c2ccco2)cc1 (stereo not given) | ? | 15.6 | 13.6
O=C(Cn1cnc(S(=O)(=O)N2CCCC2)c1)Nc1ccc(OC(F)(F)F)cc1 | -12.5%[46 µM] | nt | nt
CCCOC(=O)c1c(NC(=O)C2c3ccccc3Oc3ccccc32)sc2c1CCCC2 | nt | nt | -3.4
Cc1ccc(C)c(SCC(=O)OC/C(O)=C(\C#N)c2nc3ccccc3[nH]2)c1 | 13.5%[46 µM] | nt | nt
CC(C)(C)c1ccc(/C=C(\C#N)C(=O)NCCN2CCOCC2)cc1 | -0.4%[46 µM] | nt | nt
COC(C(=O)NC1CC1)c1ccccc1 (stereo not given) | -13.5% | -113.8* | nt
O=C(CNC(=O)c1ccco1)OCc1ccc(Cl)cc1 | 0.8% | -80.9* | ?
C=CCn1cnc2scc(-c3ccc(CC)cc3)c2c1=O | 9.8% | 10.9 | 1.5
COC(=O)CSc1nc(C)cc(C(F)(F)F)c1C#N | 4.8% | 74.4 | 6.4
O=C(COc1ccccc1)NCC(=O)N/N=C/c1ccco1 | ? | -121.5* | nt
CC1CCN(CCOc2cc(Cl)ccc2Cl)CC1 | 9.1% | 83.2 | 13.0
SMILES | LMNA splice mod | PNC inhibitor | IMPase cell inh
O=C(NCCN1CCOCC1)c1ccncc1 | -5.8% | ? | 2.7
COc1ccc(C(=O)OCCN2CCOCC2)cc1OC | 0.5% | ? | 8.0
COC(=O)c1ccc(/C=C(\C#N)C(=O)NC(C)c2ccccc2)cc1 (stereo not given) | ? | -99.9* | 7.0
Cc1cc(Cl)ccc1N1C(=O)CC(NNC(=O)c2cccnc2)C1=O (stereo not given) | 3.6% | 54.2 | nt
Cn1cc(/C=N/n2cnc3scc(-c4ccc(Cl)cc4)c3c2=O)c2ccccc21 | ? | -99.0* | 0.8
Cc1ccccc1N=Nc1c(C)[nH]n(C(N)=S)c1=O | -16.7% | -113.3* | nt
O=C(O)C1CCN(C(=O)c2ccco2)CC1 | -5.4%[46 µM] | nt | nt
N#C/C(=C\c1ccc(N2CCOCC2)o1)c1ccccc1 | ? | -90.1* | 3.6
COC(=O)/C(=C1/Oc2ccc(C(C)(C)C)cc2S1)C(F)(F)F | -13.5% | ? | nt
COc1ccccc1OCc1ccc(C(=O)N/N=C/c2ccco2)cc1 | 7.6% | -113.8* | nt
COC(=O)c1c(-c2ccc(C(C)(C)C)cc2)csc1NC(=O)C1C2CCC(O2)C1C(=O)O (stereo not given) | -1.5% | -98.3* | nt
CCOC(=O)C1CCCN(C(=O)Cc2ccc(C)cc2)C1 (stereo not given) | -3.0% | ? | -9.5
O=C(NCCO)C(=O)NCC1OCCCN1S(=O)(=O)c1cccs1 (stereo not given) | -5.9% | -80.2* | nt
CC12CN(S(=O)(=O)c3ccccc3)CC(C)(CN(S(=O)(=O)c3ccccc3)C1)C2 | 11.5% | -113.4* | -4.2
CCOC(=O)N1CCC(NC(=O)CCC(=O)c2ccccc2)CC1 | -10.2% | ? | -9.9
Cc1ccc(S(=O)(=O)NC2(C(F)(F)F)NC(=O)N(C)C2=O)cc1 (stereo not given) | -8.7% | -86.9* | -1.7
O=C(O)CN1CCCC1=Nc1ccccc1 | 12.4% | -10.7 | -3.7
Cc1ccc(C(=O)CCC(=O)O)cc1 | -0.8% | 19.6 | 4.6
CN(C)CCNC(=O)CNC(=S)N(CCCN1CCOCC1)Cc1cccs1 | 5.6%[46 µM] | nt | nt
Cc1cc(C)nc(SCc2nnc(SCC(=O)Nc3nccs3)n2C)n1 | -11.1% | -100.0* | -3.0
CNC(=O)c1sc(-c2cccs2)nc1C | 10.6%[46 µM] | nt | nt
CCCCOc1ccc(-n2nc(C)cc2C)nn1 | 0.9% | ? | 7.8
CCOC(=O)C1CCN(C(c2ccccc2OC)c2c(O)cc(C)n(CCOC)c2=O)CC1 (stereo not given) | -5.1%[46 µM] | nt | nt
CCOC(=O)c1[nH]c(C)c(C(=O)Nc2cc(OC)ccc2OC)c1C | ? | -107.5* | 1.1
CCOC(=O)c1cc2sccc2n1CC(=O)N1CCCc2ccccc21 | 5.0% | 4.1 | 5.7
SMILES | LMNA splice mod | PNC inhibitor | IMPase cell inh
CSc1nc2sc3c(c2c(=O)n1Cc1ccccc1)CCC(C(C)(C)C)C3 (stereo not given) | nt | nt | 7.3
O=C(CSc1nnc(-c2ccc(Cl)cc2)n1Cc1ccco1)Nc1ccc2c(c1)OCCO2 | ? | 8.3 | -0.7
O=C(C1CCC(Cn2c(=O)c3sccc3n(Cc3ccc(F)cc3)c2=O)CC1)N1CCOCC1 (stereo not given) | -4.5%[46 µM] | nt | nt
CCOc1ccc(C(=O)NCC(=O)Nc2ccc(N3CCOCC3)cc2)cc1OCC | -11.3%[46 µM] | nt | nt
O=C(Nc1cccnc1)c1cccs1 | ? | -100.4* | 10.8
COc1ccc(C(=O)Cc2ccccc2)cc1OC | 3.5% | -83.9* | nt
CC(OC(=O)CCc1nc2ccccc2c(=O)[nH]1)C(=O)Nc1ncc(Cl)cc1Cl (stereo not given) | 3.9%[46 µM] | nt | nt
N#Cc1nc(COc2ccccc2Cl)oc1N1CCCC1 | 5.4%[46 µM] | nt | nt
Cn1c(SCC(=O)NCc2cccs2)nnc1-c1ccc(S(=O)(=O)N2CCCC2)cc1 | 16.8% | -19.4 | 6.6
Cc1[nH]c(=O)[nH]c(=O)c1/C=N/NC(=O)[C@H](C)NC(=O)OC(C)(C)C | -5.1% | -106.0* | -4.7
C/C(=N/NC(=O)c1ccoc1C)c1ccc(NC(=O)C2CCCC2)cc1 | 0.1% | -86.9* | nt
C#C[C@@]1(O)CC[C@@H]2[C@@H]3CCC4=C(CCC(=O)C4)[C@H]3CC[C@]21C | ? | nt | -2.7[20.6 µM]
Cc1ccc(OCC(=O)OCc2cc(=O)n3nc(C4CCCCC4)sc3n2)cc1 | -1.1%[46 µM] | nt | nt
COc1ccccc1NC(=O)CN1CCN(CC(=O)Nc2ccc3c(c2)OCCO3)CC1 | 1.1% | 9.1 | 8.1
COC(=O)N1CCN(c2ccc(Cl)c(Cl)c2)CC1 | -23.8% | -101.6* | 6.7
Cc1cc(Cl)ccc1NS(=O)(=O)c1ccc2c(c1)CCN2S(C)(=O)=O | -10.2%[46 µM] | nt | nt
CCOCCCNC(=O)C(c1ccccc1)N(Cc1ccc2c(c1)OCO2)C(=O)CNC(C)=O (stereo not given) | -8.5% | -13.0 | -0.3
CCCNC(=O)COC(=O)/C=C/c1cccc(F)c1 | -4.8%[46 µM] | nt | nt
